The record followed here is PubChem BioAssay (NCI).

This is part of a sample that, as a whole, favours compounds with a hit. Of some 83,000 tested, about 20% had one in any assay.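 Percent growth is the endpoint: 0 to 100 indicates growth inhibition (40 means 60% inhibition), 0 means no net growth, and negative values indicate cell death.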 A number with no mark means an inactive call. Active and inactive are the calls of the source.

In the test the test system is HT29 colon. Nature of the test: NCI-60 one-dose screen, 48 h (100 = growth as untreated, 0 = no growth, -100 = all killed). To be noted: 10 µM. As for the experimental part:
Growth inhibition of the HT29 human tumor cell line is measured as a screen for anti-cancer activity. Cells are grown in 96 well plates and exposed to the test compound for 48 hours. Compounds are tested at a single concentration, which is 10^-5 M for most compounds. The reported endpoint is percent growth (GI% or GIPRCNT), where numbers from 0 - 100% represent growth inhibition, and numbers from -100% - 0 represent cell death. For example, a value of 40 represents 60% growth inhibition. A value of 0 means no net growth occurred over the course of the experiment. A value of -40 indicates 40% of cells at the beginning of the experiment died by the end of the experiment. A value of -100 means all cells are dead at the end of the experiment.
NCI-60 Human Tumor Cell Lines Screen was performed using the standard one-dose NCI protocol, which is described in more detail at https://dtp.cancer.gov/discovery_development/nci-60/default.htm.
Compounds with GIPRCNT values below 10 were considered active. Activity score was based on GIPRCNT using the following formula: […]
Score is 0 for GIPRCNT values of 100 or above, 50 for GIPRCNT values of 0, and 100 for GIPRCNT values of -100.
For `NC1CCC(Nc2nc(NCc3ccc(-c4cccs4)nc3)c3ncn(C4CCCC4)c3n2)CC1` (stereo not given), the growth was -12.7% (active).
`CCOC(=O)c1cc(-c2ccccc2)nc(N)n1`: the growth was 119%.
For `Cn1cnc([N+](=O)[O-])c1Sc1nnc(-c2ccccc2)c(-c2ccccc2)n1`, the growth is 74.8%.
With `O=C(Nc1cccc(-c2nc3ccccc3[nH]2)c1)c1cccc(NC(=O)c2ccco2)c1`, the growth is 27.6%.
In the case of `COc1cc(Cn2c(-c3ccccc3)c(Cl)c3c2-c2oncc2CC3)cc(OC)c1`, the growth was 56.1%.
Consider `CCc1nn2c(-c3cc(OC)c(OC)c(OC)c3)c(-c3cc(OC)c(OC)c(OC)c3)nc2s1`, for which the growth was 69.6%.
Take `CCCCCCCCCCSC(=N)N` (tested in a mixture with another compound): the growth is 3.13% (active).
The figure for `COc1ccc(-c2nnc(SC/C(=N\O)c3ccccc3)o2)cc1` is 95%; for `C/C=C\COc1cc(C)c(Cl)cc1Cl` it is 114%.
To `Cc1cc(Nc2cccc(F)c2)nc(NCc2ccccc2)n1` belongs 22.8%.
The figure for `CCCCCCCOc1cccc(/C=C2/C(=O)N=C3SCCCN32)c1` is 63.9%.
Consider `COc1ccccc1CNCCCN1C(=O)c2ccc3c4c(ccc(c24)C1=O)C(=O)N(CCCNCCNCCCN)C3=O`, for which the growth is 6.6% (active).
To `Cc1ccc2nc(-c3ccc(OCC(=O)N=Nc4c(O)[nH]c5ccccc45)cc3)[nH]c2c1` belongs 41.2%; to `Nc1c(C(=O)Nc2ccccc2F)sc2nc3c(cc12)C(=O)CCC3`, 12.2%; to `CCCn1c(=O)c2c(nc(-c3cccc(OCCCCl)c3)n2C)n(CCC)c1=O`, 74.2%.
As for `Nc1ncncc1-c1ccc(F)cc1`, the growth was 113%.
Regarding `CCC(O)c1ccc(Br)cc1NC(=O)c1cccc(Cl)c1` (stereo not given), the growth was 83.7%.
`C=CCNC(=S)NN`: the growth was 55.5%.
For the compound `Nc1cc(O)cc(O)c1`, the growth was 95%.
With `CCCCCCCCCCCC(c1ccccc1)N(C)C` (stereo not given), the growth was 86.3%.
Regarding `O=C(Cn1ccc(=O)[nH]c1=O)c1ccc([N+](=O)[O-])o1`, the growth is 101%.
`Nc1cc2c(cc1Cl)-c1ccc(Cl)cc1C2=O`: the growth was 97.5%.
Consider `Fc1ccc(-c2cc(C(Cl)Cl)no2)cc1`, for which the growth is 114%.
With `CCCCNC(=O)Oc1ccc(/C(=C(\C)c2ccc(OC)cc2)c2ccc(OCCN3CCCCC3)cc2)cc1`, the growth is 7.84% (active).
Regarding `CN(C)c1ccc2c(c1)OC(N)=C(C#N)C2c1ccc2c(c1)CCO2` (stereo not given), the growth is 9% (active).
The figure for `CN1/C(=C\C(I)C(I)C2=[N+](C)c3ccccc3C2(C)C)C(C)(C)c2ccccc21` (stereo not given) is 4.84% (active); for `CNC(=O)c1cc(Oc2ccc(NC(=O)Nc3ccc(Cl)c(OC(C)C)c3)c(F)c2)ccn1` it is 41.6%.
For the compound `O=C(/C=C/c1nnc2n(Cc3ccccc3)c(=O)c3c4c(sc3n12)CCCC4)c1ccccc1`, the growth is 106%.
Turning to `CCCCCCCC/C=C/CCCCCCCCC1=NCCN1CCO`, the growth was 19.7%.
For `COc1cc2nc(Sc3sc(N)nc3C)n(-c3ccc(Oc4ccccc4)cc3)c(=O)c2cc1OC`, the growth was 75%.
For the compound `CCN1CCN(c2nc(NNC(=O)c3cccc(OC)c3)nc(N3CCN(C(c4ccccc4)c4ccccc4)CC3)n2)CC1`, the growth was 9.36% (active).
For the compound `Cc1cc(C)c2c(Nc3ncnc4c3sc3nc(C)cc(C)c34)n[nH]c2n1`, the growth is 102%.
Consider `COc1ccc(-c2cc(/C=C3\C(=O)Nc4cc(Cl)ccc43)[nH]n2)cc1`, for which the growth was 1.13% (active).
The figure for `CCN(CC)CC(O)CNc1ccnc2cc(Cl)c(Cl)cc12` (stereo not given) is 77.6%.
Turning to `S=C(Cc1ccc(-c2ccccc2)cc1)N1CCOCC1`, the growth is 103%.
`CN(C)CCCN1c2ccccc2Sc2ccc(C(F)(F)F)cc21`: the growth was -8.15% (active).
As for `CCCCOCCOCCOCc1cc2c(cc1Br)OCO2`, the growth is 92.6%.
As for `CCOC(=O)c1cc2c(n1Cc1ccccc1)-c1oncc1CC2`, the growth was 35.4%.
To `CCCCCCCCCCCCCCCC(=O)N1CCN(C)CC1` belongs 51.1%; to `COc1cccc(C(=O)NNc2nc(N3CCN(C4CCCCC4)CC3)nc(N3CCN(C(c4ccccc4)c4ccccc4)CC3)n2)c1`, 24%.
